Bioassay records (PubChem BioAssay)
FBPA Giardia inh: inhibitors of Giardia lamblia fructose-1,6-bisphosphate aldolase. A8B2U2. purified Giardia FBPA. Potency, µM (titrated, usually from 59.6 µM), hits mostly inhibitors. 290,000 compounds, 0.71% hits. AID 2451; also: nearly all actives have a fitted effect of over 55% in size
Target sequence (A8B2U2 whole entry, looked up): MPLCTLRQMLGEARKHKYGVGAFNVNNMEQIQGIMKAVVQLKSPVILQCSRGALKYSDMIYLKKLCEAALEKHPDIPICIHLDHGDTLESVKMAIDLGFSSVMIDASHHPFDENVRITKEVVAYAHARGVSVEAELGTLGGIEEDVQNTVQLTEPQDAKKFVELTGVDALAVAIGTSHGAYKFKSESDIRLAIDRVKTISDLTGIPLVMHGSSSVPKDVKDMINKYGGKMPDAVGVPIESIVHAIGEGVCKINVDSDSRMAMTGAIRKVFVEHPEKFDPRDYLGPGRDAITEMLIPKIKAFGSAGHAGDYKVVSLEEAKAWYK
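40 nM FBPA preincubated 10 min at RT with compound (up to 57.5 uM final), then substrate plus GAPDH/TPI/NAD/arsenate coupling and diaphorase/resazurin added. Fluorescence read after 20 min at RT, 525/598 nm.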
Pf growth 96h: P. falciparum growth inhibition at 96 hours; Potency, µM (highest dose often 28.7 µM), hits mostly inhibitors; 320,000 compounds, 6.9% hits; P. falciparum luciferase reporter growth, 96 h
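Two parasite generations (96 h, 37 C, 5% CO2) of compound exposure in infected erythrocytes (0.05% parasitemia, 2% hematocrit). Luciferase-reporter P. falciparum; decreased luminescence indicates inhibited growth, aimed at apicoplast-acting delayed death.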
HCMV inh: inhibitors of human cytomegalovirus; 410,000 compounds, 4.5% hits; AID 1259415; activity change, negative = inhibition, % at 57.5 µM; HFF cells, HCMV-luciferase reporter, 72 h; hits give low values; in the data active = activity change below about -60%; inconclusive = no clear call, values can overlap the other calls; inactive = above about -39%
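Steps: HFFs plated, 16 h 37C; compounds added; HCMV-luciferase added to MOI 1 PFU/cell; 72 h 37C; OneGlo reagent, 5 min room temperature; luminescence read, normalized to controls.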
Sm TGR block: inhibitors of Schistosoma mansoni thioredoxin glutathione reductase | Potency, µM (series often up to 114 µM), actives largely listed as inhibitors | Q962Y6 | purified TGR, DTNB reduction, TNB absorbance 405 nm | 360,000 compounds, 3% hits; also: nearly all actives have a fitted effect of over 60% in size
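First, TGR (20 nM dispensed) and NADPH were mixed with compound. Second, a 15 min room-temperature incubation followed. Third, further NADPH and then DTNB were added to start the reaction. Finally, TNB absorbance was monitored kinetically.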
Pf growth 48h: inhibits P. falciparum growth in the first generation, 48 h. P. falciparum luciferase growth in erythrocytes, 48 h. Potency, µM (doses to about 28.7 µM), usual class: inhibitors. 310,000 compounds, 5.9% hits. AID 504832
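Parasite viability was followed by luminescence of a genomically integrated firefly luciferase. Cultures held 0.1% parasitemia at 2% hematocrit (final), incubated under 5% CO2 at 37 C.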
A number is an active result; n = inactive; u = inconclusive; x = no result shown; [ ] = another dose, or the depositor's remark. Sampled rows, rich in hits. Any-hit rate of the full collection: about 14%. Unless noted, calls follow the shape of the dose curve; as a rule, active = well fitted curve in the direction sought with a large enough effect; inconclusive = small, poorly fitted or top-dose-only effect, or another doubt; inactive = no such curve, though single readings can be large; an effect the other way counts as inactive or inconclusive.

SMILES | FBPA Giardia inh | Pf growth 96h | HCMV inh | Sm TGR block | Pf growth 48h
CCN1C=CC(=C2C(=O)c3ccccc3C2=O)C=C1 | n | u | -89.3 | n | u
CCOC(=O)Cn1nc(-c2ccccc2)ccc1=O | n | n | n | n | n
COc1ccc(NC(=O)CSC2CC(=O)N(c3ccc4c(c3)OCCO4)C2=O)cc1 (centres undefined) | n | x | n | 45µM | n
Cc1nc2ccc(NC(=O)c3ccc(S(=O)(=O)N(C)C)cc3)cc2s1 | n | u | n | n | u
CC12C=CC(=O)C=C1CCC1C2C(=O)CC2(C)C1CCC2(O)C(=O)CO (centres undefined) | x | x | n | x | x
Cc1ccc(F)c(C2C3C=CCC(c4cccc(-c5ccc(N(C)C)cc5)c4)C3C(=O)N2Cc2ccccc2)c1 (centres undefined) | n | 2.9µM | n | n | 2.9µM
Cc1cc(NC(=O)CCN2C(=O)C3C4CCC(C4)C3C2=O)cc(C)c1Br (centres undefined) | n | 0.928µM | n | n | n
O=C(NC1CCCC1)c1ccc2c(=O)n(Cc3ccccc3)c(SCc3cccc(F)c3)nc2c1 | x | x | u | n | x
O=C(Nc1ccnn1C1CCN(Cc2cccc(OCCO)c2)CC1)c1cccc(F)c1 | n | n | n | n | u
O=C(NC1CCCC1)C1CCCN1S(=O)(=O)c1cccc2cccnc12 (centres undefined) | n | n | n | n | x
Cc1ccc(C(NC(=O)C(C)C)c2cc([N+](=O)[O-])c3cccnc3c2O)cc1 (centres undefined) | u | n | n | n | n
Cc1ccc(C(=O)N2CCN(c3ncnc4c(-c5ccccc5)nsc34)CC2)cc1 | n | 1.47µM | x | x | n
CC(C)N1CCc2c(sc(NC(=O)CCS(=O)(=O)c3ccccc3)c2C#N)C1 | n | u | n | 14.1µM | n
Cc1cccc(C(=O)NCC(c2ccco2)S(=O)(=O)c2cccs2)c1 (centres undefined) | x | x | n | 7.08µM | x
Cc1ccc(S(=O)(=O)Nc2cccnc2Oc2ccc(Cl)cc2)cc1 | n | u | n | n | u
CCOc1ccc(C(C)=O)cc1NC(=O)/C=C\C(=O)O | n | 10.4µM | n | n | n
NC(=O)[C@@H]1CC2(CC(c3cccc(NC(=O)CC(c4ccccc4)c4ccccc4)c3)=NO2)CN1C(=O)COc1ccc(Cl)cc1 (some centres undefined) | n | 12µM | n | n | u
O=C(NCCOc1ccccc1)C1C(=O)Nc2ccccc2C(=O)N1C1CCCCC1 (centres undefined) | x | x | n | x | x
COc1cccc(-n2nnc3c(=O)n(CC(=O)OCc4ccccc4)cnc32)c1 | n | 0.165µM | n | n | n
Cc1ccc(S(=O)(=O)Nc2cc3c(cc2N2CCOCC2)n(C)c(=O)c(=O)n3C)cc1 | x | n | n | n | n
O=C(Nc1ccc(F)cc1)c1cc(-c2ccncc2)nc2c(Cl)cccc12 | x | n | u | n | 2.1µM
Nc1ncc(Br)nc1NC1CCOCC1 | x | x | n | x | x
COc1ccc(CCNc2c3ccccc3nc3ccccc23)cc1OC | n | 1.9µM | -102 | n | 1.5µM
CCCc1cc(=O)[nH]c(Nc2cc(Cl)cc(Cl)c2)n1 | x | x | -105.7 | n | x
CCn1nc(-c2ccccc2)c2nc3ccccc3nc21 | n | n | -60.5 | n | n
SMILES | FBPA Giardia inh | Pf growth 96h | HCMV inh | Sm TGR block | Pf growth 48h
COc1cc(NC(=O)COc2ccccc2[N+](=O)[O-])ccc1NC(=O)c1cccs1 | n | 11.7µM | u | x | n
CCc1nccn1CCC(=O)N1CCc2c([nH]c3ccccc23)C1CC(C)C (centres undefined) | n | u | n | n | u
CCOCCCNC(=O)c1cc2c(=O)[nH]c3ccccc3c2s1 | n | n | n | n | u
CSc1ccccc1C(=O)C1CCCN(C(=O)c2ccc(N3CCOCC3)cc2)C1 (centres undefined) | n | 10µM | n | n | n
O=C(NC1CCC(O)CC1)c1cc(-c2ccc(Cl)cc2)nc2ccccc12 (centres undefined) | x | u | n | n | u
Cc1cccc(NC(=O)Cn2nnc(C(=O)Nc3ccccc3Br)c2N)c1C | x | x | n | n | x
CCC1CSC(Nc2ccc(C(=O)/C=C/c3cccc(C)c3)cc2)=N1 (centres undefined) | n | u | -63 | n | n
COCCN(Cc1nc2ccccc2c(=O)[nH]1)C(=O)COc1cccc(C(C)=O)c1 | x | u | n | n | u
N#Cc1nc(-c2ccc(OCc3ccccc3)cc2)oc1NCCCn1ccnc1 | n | n[5.75 µM] | n | n | 2.9µM
CCN(CC)S(=O)(=O)c1ccc2c(c1)N(CC(=O)NCc1ccccn1)C(=O)CO2 | n | n | n | n | n
COc1ccc(CN2CCN(CCc3ccccc3)C(CCO)C2)cc1Cn1cncn1 (centres undefined) | n | u | n | n | 5.2µM
Cc1ccc(CNC(=O)CCC2CCCN(Cc3c(C)nn(C(C)C)c3C)C2)o1 (centres undefined) | n | 8.28µM | n | n | n
COc1ccc2c(CC(=O)Nc3ccc(OC)c(S(=O)(=O)N4CCOCC4)c3)coc2c1 | n | n | n | n | n
CC(CC(=O)Nc1ccc(Cl)c(S(=O)(=O)N2CCOCC2)c1)c1ccccc1 (centres undefined) | x | u | -82 | n | 12µM
COc1ccc(-c2cc(-c3ccccc3)nc(SCC(=O)CC(=O)OC(C)C)c2C#N)cc1 | x | x | n | n | x
C[C@@H]1CN(C(=O)c2ccc(OC3CCN(S(=O)(=O)N(C)C)CC3)cc2)C[C@H](C)O1 | n | u | n | n | n
Cc1ccc(-c2[nH]ncc2/C=N/n2c(COc3ccccc3C)nc3ccccc3c2=O)cc1 | n | u | -89 | n | u
COc1cccc(Cn2c(=O)c(C)nc3cnc(N4CCOCC4)nc32)c1 | n | x | x | x | x
O=C(NCc1cccnc1)C(=O)Nc1cc2c3c(c1)CC(=O)N3CCC2 | x | u | x | n | n
CC(C)CNc1ncnc2c1ncn2[C@H]1CN(Cc2ccco2)C[C@@H](CO)O1 | x | x | n | x | x
Cc1occc1C(=O)N1CCCC(Nc2ccc(C(C)C)cc2)C1 (centres undefined) | n | n | -65 | n | u
CN(C)c1ccc(C(CC(=O)O)NC(=O)c2ccc(Cl)cc2)cc1 (centres undefined) | n | n[5.75 µM] | n | 32µM | n
CC(=O)NCc1nc2ccccc2n1Cc1ccccc1F | n | 2.08µM | n | n | n
CCSc1nnc(-c2cccc(S(=O)(=O)N(CC)CC)c2)n1Cc1ccccc1 | n | n | n | n | 14.7µM
CCCc1nc2ccccc2n1CCOC | n | n | n | n | x
SMILES | FBPA Giardia inh | Pf growth 96h | HCMV inh | Sm TGR block | Pf growth 48h
CCC(=O)Nc1c2c(nc3c1CCC3)CCCC2 | n | 2.1µM | n | n | n
O=C(NCCCN1CCOCC1)c1cccc(S(=O)(=O)N2CCc3ccccc32)c1 | x | x | n | x | x
CCN(CC)C(=O)CC(c1ccccc1)c1ccco1 (centres undefined) | n | u | n | u | u
COc1ccccc1NC(=O)N1CCN(CCc2ccccc2)CC1 | n | n | n | n | 4.1µM
OC1OC[C@H](O)[C@@H](O)[C@@H]1O (some centres undefined) | n | x | x | x | x
c1ccc(-c2nc3ccccc3nc2-c2nc3ccccc3[nH]2)cc1 | x | x | n | x | x
